Assay [1] addresses ATP-dependent 6-phosphofructokinase (Trypanosoma brucei brucei) (UniProt O15648). Put plainly: qHTS Assay to Find Inhibitors of T. brucei phosphofructokinase: hit validation (AID 492961). Note: % is set by controls: 0 for no effect and ±100 for the full control effect. The procedure, abridged:
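Luminescence from ADP-Glo reports ADP generated as T. brucei PFK (1.25 nM) phosphorylates 0.5 mM fructose-6-phosphate using 0.1 mM ATP. Reactions ran 45 min at room temperature, pH 8.0.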
(In general: Quantitative high-throughput screening tests each substance at several concentrations.)

Assay [2] can be described thus: qHTS profiling for inhibitors of Plasmodium falciparum proliferation (AID 504749).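 For activity, negative = inhibition: 0% = DMSO vehicle and full inhibition = artemisinin control.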 For all read-outs here: nearly all actives have a fitted effect of over 60% in size. Note: potency is the fitted concentration of half-maximal effect. As to conditions: P. falciparum in erythrocytes, SYBR Green DNA, 72 h; for activity, negative = inhibition: at 28.7 µM (top of the series). The procedure, abridged:
(§1)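 Each compound contacts P. falciparum-infected red blood cells for 72 h at 37 C; lysis buffer (Tris, EDTA, saponin, Triton X, SYBR Green I) is added and fluorescence measured next morning; values normalized to controls.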

The next assay concerns 3D7. Described as above. As to conditions: P. falciparum in erythrocytes, SYBR Green DNA, 72 h; series mostly up to 28.7 µM. The essentials: as §1
The subject of the next assay is 7G8. The description is as above. As to conditions: P. falciparum in erythrocytes, SYBR Green DNA, 72 h; series mostly up to 28.7 µM. The essentials: as §1
The next assay relates to AS120. The description is as above. As to conditions: P. falciparum in erythrocytes, SYBR Green DNA, 72 h; series mostly up to 28.7 µM. The procedure, abridged: as §1
The subject of a further assay is ATS189. The description is as above. The note with it: P. falciparum in erythrocytes, SYBR Green DNA, 72 h; series mostly up to 28.7 µM. The procedure, abridged: as §1
The next assay deals with CP185. The description is as above. The note with it: P. falciparum in erythrocytes, SYBR Green DNA, 72 h; series mostly up to 28.7 µM. The essentials:
as §1

In another assay the test system is CP191. The description is as above. As to conditions: P. falciparum in erythrocytes, SYBR Green DNA, 72 h; series mostly up to 28.7 µM. The essentials:
as §1

Another assay deals with CP192. Described as above. The note with it: P. falciparum in erythrocytes, SYBR Green DNA, 72 h; series mostly up to 28.7 µM. The essentials:
as §1

The next assay concerns CP194. The description is as above. The note with it: P. falciparum in erythrocytes, SYBR Green DNA, 72 h; series mostly up to 28.7 µM. The essentials:
as §1

The subject of the next assay is CP201. The description is as above. The note with it: P. falciparum in erythrocytes, SYBR Green DNA, 72 h; series mostly up to 28.7 µM. The procedure, abridged: as §1
The subject of another assay is CP203. The description is as above. The note with it: P. falciparum in erythrocytes, SYBR Green DNA, 72 h; series mostly up to 28.7 µM. The essentials: as §1
Another assay deals with CP237. The assay is described as above. The note with it: P. falciparum in erythrocytes, SYBR Green DNA, 72 h; series mostly up to 28.7 µM. The procedure, abridged: as §1
Another assay has as its system CP238. Described as above. The note with it: P. falciparum in erythrocytes, SYBR Green DNA, 72 h; series mostly up to 28.7 µM. The essentials: as §1
The next assay relates to CP247. Described as above. As to conditions: P. falciparum in erythrocytes, SYBR Green DNA, 72 h; series mostly up to 28.7 µM. The procedure, abridged: as §1
In another assay the test system is CP286. The assay is described as above. As to conditions: P. falciparum in erythrocytes, SYBR Green DNA, 72 h; series mostly up to 28.7 µM. The procedure, abridged:
as §1

Another assay has as its system DFO2036. The description is as above. The note with it: P. falciparum in erythrocytes, SYBR Green DNA, 72 h; series mostly up to 28.7 µM. The procedure, abridged:
as §1

In a further assay the test system is DIV30. Described as above. The note with it: P. falciparum in erythrocytes, SYBR Green DNA, 72 h; series mostly up to 28.7 µM. The essentials:
as §1

Another assay relates to HB3. The assay is described as above. The note with it: P. falciparum in erythrocytes, SYBR Green DNA, 72 h; series mostly up to 28.7 µM. The essentials:
as §1

The next assay has as its system P94_40. The description is as above. As to conditions: P. falciparum in erythrocytes, SYBR Green DNA, 72 h; series mostly up to 28.7 µM. The essentials:
as §1

Results filed as inconclusive are left out. A number with no mark means an inactive call. Active and inactive are the calls of the source. Calls come from the whole dose curve; as a rule, active = well fitted curve in the direction sought with a large enough effect; inconclusive = small, poorly fitted or top-dose-only effect, or another doubt; inactive = no such curve, though single readings can be large; an effect the other way counts as inactive or inconclusive.

Chain of ATP-dependent 6-phosphofructokinase (Trypanosoma brucei brucei) (O15648 whole entry, looked up): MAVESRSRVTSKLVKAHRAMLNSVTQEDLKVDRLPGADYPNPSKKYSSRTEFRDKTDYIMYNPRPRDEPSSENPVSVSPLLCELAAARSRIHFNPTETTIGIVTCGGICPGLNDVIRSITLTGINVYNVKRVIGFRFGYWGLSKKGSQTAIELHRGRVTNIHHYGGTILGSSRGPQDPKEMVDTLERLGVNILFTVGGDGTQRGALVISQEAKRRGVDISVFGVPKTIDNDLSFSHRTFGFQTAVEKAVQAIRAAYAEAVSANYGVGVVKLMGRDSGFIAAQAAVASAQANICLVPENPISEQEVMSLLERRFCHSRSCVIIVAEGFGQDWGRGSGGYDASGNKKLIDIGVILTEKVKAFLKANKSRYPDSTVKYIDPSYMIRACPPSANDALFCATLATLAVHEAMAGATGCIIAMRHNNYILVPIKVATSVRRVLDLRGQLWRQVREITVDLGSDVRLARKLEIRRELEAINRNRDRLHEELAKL

Regarding `CCC(C(=O)O)C1OC(C(C)C(O)C(C)C(=O)C(CC)C2OC3(C=CC(O)C4(CCC(C)(C5CCC(O)(CC)C(C)O5)O4)O3)C(C)CC2C)C(C)CC1C` (stereo not given), the Potency entry in assay [1] is “inactive”. In addition, the Potency in assay [2] (parasite line A) was 141 nM (active); in [2] (parasite line B), 158 nM (active); in the assay with 3D7 it was 100 nM (active); in the assay with 7G8, 79.4 nM (active); in the assay on AS120, 79.4 nM (active); with ATS189 it was 158 nM (active). Moreover, the Potency with CP185 is 224 nM (active); in the assay with CP191, 100 nM (active); in the assay on CP192, 169 nM (active); in the assay with CP194, 75.7 nM (active); in the assay with CP201 it was 95.3 nM (active); in the assay with CP203, 37.9 nM (active). Besides, the Potency in the assay with CP237 was 56.2 nM (active); in the assay with CP238, 199 nM (active); in the assay with CP247, 112 nM (active); with CP286 it was 141 nM (active); in the assay with DFO2036, 126 nM (active); in the assay on DIV30, 67.5 nM (active). The figures for the Potency with HB3 and in the assay on P94_40 were 79.4 nM (active) and 70.8 nM (active), respectively.
Regarding `O=C1C(I)=CC(=C(c2cc(I)c(O)c(I)c2)c2ccccc2C(=O)O)C=C1I`, the Potency result (in assay [1]; in the assay on 3D7; with 7G8; in the assay on AS120; in the assay with ATS189; in the assay with CP185) was “inactive” each time. Besides, the Potency entry in the assay on CP191, in the assay with CP192, in the assay on CP194, in the assay with CP201, in the assay on CP203 and in the assay on CP237 was “inactive” each time. The Potency entry with CP238, in the assay on CP247, in the assay with CP286, in the assay with DFO2036, in the assay on DIV30 and with HB3 was “inactive” throughout. In addition, the Potency result with P94_40 is “inactive”. The results for the activity, negative = inhibition in assay [2] (parasite line A) and in [2] (parasite line B) were 1.17% and -0.638%, respectively.
`CC(=O)NC1[C@H]([C@H](O)[C@H](O)CO)OC(C(=O)O)=C[C@H]1N=C(N)N` (stereo not given in full): the Potency entry (in assay [1]; in the assay on 3D7; in the assay with 7G8; in the assay on AS120; with ATS189; with CP185) was “inactive” in each case. Moreover, the Potency result with CP191, in the assay with CP192, with CP194, in the assay with CP201, with CP203 and with CP237 was “inactive” in each case. Also, the Potency result in the assay on CP238, in the assay with CP247, in the assay on CP286, with DFO2036, in the assay on DIV30 and with HB3 was “inactive” throughout. Also, the Potency result in the assay on P94_40 is “inactive”. The activity, negative = inhibition in [2] (parasite line A) was 4.99%; in assay [2] (parasite line B) it was 6.49%.
For `OCCN1CC(O)C(O)C(O)C1CO` (stereo not given), the Potency result (in assay [1]; in the assay with 3D7; in the assay with 7G8; in the assay on AS120; in the assay with ATS189; with CP185) was “inactive” in each case. Also, the Potency result with CP191, in the assay with CP192, in the assay on CP194, in the assay with CP201, in the assay on CP203 and with CP237 was “inactive” throughout. The Potency result with CP238, with CP247, in the assay with CP286, in the assay with DFO2036, in the assay on DIV30 and in the assay on HB3 was “inactive” throughout. Besides, in the assay on P94_40, the Potency entry was “inactive”. For the same compound, the values for the activity, negative = inhibition in assay [2] (parasite line A) and in [2] (parasite line B) were 13.3% and 21.3%, respectively.
In the case of `OC[C@@H]1O[C@](CO)(O[C@H]2O[C@H](CO)[C@@H](O)[C@H](O)[C@H]2O)[C@H](O)[C@H]1O`, the Potency result (in assay [1]; in the assay with 3D7; with 7G8; with AS120; in the assay on ATS189; with CP185) was “inactive” in each case. The Potency entry in the assay on CP191, in the assay on CP192, in the assay on CP194, in the assay with CP201, in the assay with CP203 and with CP237 was “inactive” throughout. Also, the Potency result in the assay with CP238, in the assay with CP247, with CP286, in the assay with DFO2036, with DIV30 and in the assay on HB3 was “inactive” each time. The Potency entry in the assay with P94_40 is “inactive”. Besides, the activity, negative = inhibition in [2] (parasite line A) was -1.62%; in assay [2] (parasite line B), 7.05%.

(Values after PubChem BioAssay (NCATS).)
